Data taken from PubChem BioAssay (NCI).
About 79,000 compounds went through this panel and 15% of them were active in at least one assay; those are over-represented in the sample as a whole. Active and inactive are the calls of the source. No stated cut-off is given here; in the data, active means growth inhibition above about 70%; inactive means the rest.

Assays:
[1] = NCI Yeast Anticancer Drug Screen. Data for the rad52 strain (AID 147);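 further: 0% = growth of vehicle-treated control cultures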; conditions: S. cerevisiae rad52 mutant growth inhibition, hits give high values
Method in brief: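 Screen used a yeast mutant impaired in DNA repair. After compound exposure, growth was measured. Values reflect inhibition compared with vehicle-treated cells.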

[2] = NCI Yeast Anticancer Drug Screen. Data for the wt1 strain (AID 149);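 further: 0% = growth of vehicle-treated wt1 cultures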; conditions: S. cerevisiae wt1 strain (SPY 50644) growth inhibition, hits give high values
Method in brief: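 Using yeast strain wt1, compound-induced growth inhibition was determined against vehicle-treated cultures.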

[3] = NCI Yeast Anticancer Drug Screen. Data for the rad50EPP+ strain (AID 151);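 further: 0% = growth of vehicle-treated control cultures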; conditions: S. cerevisiae rad50 mutant strain, hits give high values
Method in brief: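 Exposing the rad50EPP+ strain to each compound, growth was compared with vehicle-only cultures to give inhibition.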

[4] = NCI Yeast Anticancer Drug Screen. Data for the mgt1 strain (AID 153); conditions: S. cerevisiae mgt1 mutant growth inhibition, hits give high values
Method in brief: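 Genetically defined yeast (mgt1) treated with compound; inhibition of growth expressed against vehicle-treated controls.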

[5] = NCI Yeast Anticancer Drug Screen. Data for the rad50 strain (AID 155);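 further: 0% = growth of vehicle-only cultures of the same strain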; conditions: S. cerevisiae rad50 strain growth inhibition, hits give high values
Method in brief: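 Relative growth inhibition (compound vs vehicle) was measured in yeast with a defined repair-gene alteration.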

[6] = NCI Yeast Anticancer Drug Screen. Data for the mec2-1 strain (AID 157); conditions: S. cerevisiae mec2-1 strain, hits give high values
Method in brief: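 Readout is yeast growth inhibition, normalised to vehicle-treated controls, in the mec2-1 strain exposed to compound.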

[7] = NCI Yeast Anticancer Drug Screen. Data for the rad14 strain (AID 159);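 further: 0% = growth of vehicle-treated control cultures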; conditions: S. cerevisiae rad14 strain growth inhibition, hits give high values
Method in brief: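 Screen for anticancer potential: a yeast strain altered in DNA damage repair is grown with compound, and reduced growth is quantified against vehicle controls.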

[8] = NCI Yeast Anticancer Drug Screen. Data for the sgs1 mgt1 strain (AID 161);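 further: 0% = growth of cultures given vehicle only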; conditions: S. cerevisiae sgs1 mgt1 strain, hits give high values
Method in brief: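 Percent growth inhibition was derived by comparing compound-exposed mutant yeast with vehicle-exposed cultures. The strain carries alterations in DNA damage repair.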

[9] = NCI Yeast Anticancer Drug Screen. Data for the CLN2oe strain (AID 163);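 further: 0% = growth of vehicle-only control cultures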; conditions: S. cerevisiae CLN2oe strain, hits give high values
Method in brief: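 Values reflect how much compound exposure reduced yeast growth, referenced to vehicle-exposed cells. Assay organism is a strain with a defined genetic change affecting cell-cycle control.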

[10] = NCI Yeast Anticancer Drug Screen. Data for the cln2 rad14 strain (AID 165);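 further: 0% = growth equal to vehicle treated cultures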; conditions: S. cerevisiae cln2 rad14 strain, hits give high values
Method in brief: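 Relative to vehicle controls, growth inhibition of compound-treated cln2 rad14 yeast was recorded.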

[11] = NCI Yeast Anticancer Drug Screen. Data for the bub3 strain (AID 167); conditions: S. cerevisiae bub3 mutant strain, hits give high values
Method in brief: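 Screening used yeast with an engineered genetic alteration affecting cell cycle control. Compound-exposed cultures were compared with vehicle cultures, and reduced growth was taken as inhibition.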

[12] = NCI Yeast Anticancer Drug Screen. Data for the wt2 strain (AID 169);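 further: 0% = growth of vehicle-treated yeast cultures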; conditions: S. cerevisiae wt2 strain growth inhibition, hits give high values
Method in brief: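 Values express reduction in yeast growth under compound treatment, referenced to vehicle-treated cells.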

[13] = NCI Yeast Anticancer Drug Screen. Data for the mlh1 strain (AID 171);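 further: 0% = growth of vehicle-treated control cultures of the same strain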; conditions: S. cerevisiae mlh1 strain growth inhibition, hits give high values
Method in brief: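 Steps: expose the defined-mutant yeast strain to compound; expose a parallel culture to vehicle; measure growth; express compound effect as inhibition relative to the vehicle culture.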

[14] = NCI Yeast Anticancer Drug Screen. Data for the mlh1 rad18 strain (AID 175); conditions: S. cerevisiae mlh1 rad18 strain growth inhibition, hits give high values
Method in brief: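 Test agents were incubated with a yeast strain of defined genotype (DNA damage repair defect). Inhibition of growth was derived by comparison with vehicle-exposed cultures.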

[15] = NCI Yeast Anticancer Drug Screen. Data for the rad18 strain (AID 177); conditions: S. cerevisiae rad18 mutant growth inhibition, hits give high values
Method in brief: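 A genetically defined yeast mutant impaired in DNA damage repair was treated with test compounds, then its growth was measured against cultures receiving vehicle alone.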

[16] = NCI Yeast Anticancer Drug Screen. Data for the sgs1 strain (AID 173);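 further: 0% = growth of vehicle-only control cultures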; conditions: S. cerevisiae sgs1 mutant, hits give high values
Method in brief: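 Treat defined-mutant yeast with compound; measure growth; calculate inhibition relative to vehicle-treated cells.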

[17] = at 5.0 µM (retest, dose inferred, filed as 0.5)
[18] = at 50.0 µM (retest, dose inferred, filed as 5.0)

Measured: growth inhibition

CCC(=O)C1=C(O)c2cc(OC)ccc2CC1C(=O)OC (stereo unspecified)
active: [3]; at 33.0 µM 73% | [3]; at 100.0 µM 86% | [5]; [18] 73% | [8]; [18] 89% | [11]; [18] 78% | [14]; [18] 90%
inactive: [1]; at 1.2 µM -1% | [1]; at 3.7 µM 2% | [1]; at 11.0 µM 7% | [1]; at 33.0 µM 16% | [1]; at 100.0 µM 43% | [2]; at 1.2 µM 0% | [2]; at 3.7 µM 5% | [2]; at 11.0 µM 4% | [2]; at 33.0 µM 6% | [2]; at 100.0 µM 19% | [3]; at 1.2 µM 2% | [3]; at 3.7 µM 6% | [3]; at 11.0 µM 43% | [4]; at 1.2 µM -2% | [4]; at 3.7 µM -1% | [4]; at 11.0 µM 4% | [4]; at 33.0 µM 10% | [4]; at 100.0 µM 19% | [5]; at 1.2 µM -1% | [5]; at 3.7 µM -1% | [5]; [17] -9% | [5]; at 11.0 µM 6% | [5]; at 33.0 µM 4% | [5]; at 50.0 µM 13.1% | [5]; at 100.0 µM 28% | [6]; at 1.2 µM -1% | [6]; at 3.7 µM -4% | [6]; [17] -5% | [6]; at 11.0 µM -1% | [6]; at 33.0 µM 13% | [6]; [18] -1% | [6]; at 50.0 µM 13.2% | [6]; at 100.0 µM 35% | [7]; at 1.2 µM 2% | [7]; at 3.7 µM 6% | [7]; at 11.0 µM 11% | [7]; at 33.0 µM 19% | [7]; at 100.0 µM 35% | [8]; [17] -3% | [8]; at 50.0 µM 24% | [9]; at 1.2 µM -7% | [9]; at 3.7 µM -8% | [9]; at 11.0 µM 2% | [9]; at 33.0 µM 10% | [9]; at 100.0 µM 21% | [10]; [17] -5% | [10]; [18] 20% | [10]; at 50.0 µM 4.75% | [11]; at 1.2 µM -7% | [11]; at 3.7 µM -8% | [11]; [17] 7% | [11]; at 11.0 µM -9% | [11]; at 33.0 µM 2% | [11]; at 50.0 µM 38.9% | [11]; at 100.0 µM 15% | [12]; at 1.2 µM -2% | [12]; at 3.7 µM 3% | [12]; at 11.0 µM 8% | [12]; at 33.0 µM 14% | [12]; at 100.0 µM 30% | [13]; at 1.2 µM -5% | [13]; at 3.7 µM -1% | [13]; at 11.0 µM 2% | [13]; at 33.0 µM 10% | [13]; at 100.0 µM 26% | [14]; [17] 16% | [14]; at 50.0 µM 31.4% | [15]; at 1.2 µM -1% | [15]; at 3.7 µM -3% | [15]; at 11.0 µM 2% | [15]; at 33.0 µM 8% | [15]; at 100.0 µM 21%

CC1(c2ccccc2)O[C@@H]2C[C@H]3[C@@H]4CCC5=CC(=O)C=C[C@]5(C)[C@@]4(F)[C@@H](O)C[C@]3(C)[C@]2(C(=O)CO)O1 (stereo partly specified)
active: [1]; at 100.0 µM 98% | [2]; at 100.0 µM 94% | [4]; at 100.0 µM 98% | [5]; at 50.0 µM 92.7% | [5]; at 100.0 µM 97% | [6]; at 50.0 µM 91.2% | [6]; at 100.0 µM 98% | [7]; at 33.0 µM 75% | [7]; at 100.0 µM 99% | [8]; at 50.0 µM 92.1% | [10]; at 50.0 µM 95.8% | [11]; at 50.0 µM 90.9% | [11]; at 100.0 µM 95% | [12]; at 100.0 µM 98% | [13]; at 100.0 µM 96% | [16]; at 100.0 µM 97% | [14]; at 50.0 µM 96.2% | [15]; at 33.0 µM 76% | [15]; at 100.0 µM 98%
inactive: [1]; at 1.2 µM -3% | [1]; at 3.7 µM -2% | [1]; at 11.0 µM 6% | [1]; at 33.0 µM 62% | [2]; at 1.2 µM 0% | [2]; at 3.7 µM 6% | [2]; at 11.0 µM 3% | [2]; at 33.0 µM 24% | [3]; at 1.2 µM 3% | [3]; at 3.7 µM 3% | [3]; at 11.0 µM 7% | [3]; at 33.0 µM 11% | [3]; at 100.0 µM 23% | [4]; at 1.2 µM -2% | [4]; at 3.7 µM -5% | [4]; at 11.0 µM -5% | [4]; at 33.0 µM 53% | [5]; at 1.2 µM -2% | [5]; at 3.7 µM 0% | [5]; [17] 15% | [5]; at 11.0 µM 6% | [5]; at 33.0 µM 51% | [5]; [18] 35% | [6]; at 1.2 µM 3% | [6]; at 3.7 µM 5% | [6]; [17] 1% | [6]; at 11.0 µM 10% | [6]; at 33.0 µM 41% | [6]; [18] 8% | [7]; at 1.2 µM -2% | [7]; at 3.7 µM 2% | [7]; at 11.0 µM 11% | [8]; [17] 2% | [8]; [18] 33% | [10]; [17] 6% | [10]; [18] 15% | [11]; at 1.2 µM -3% | [11]; at 3.7 µM -10% | [11]; [17] -11% | [11]; at 11.0 µM -4% | [11]; at 33.0 µM 21% | [11]; [18] 10% | [12]; at 1.2 µM 1% | [12]; at 3.7 µM -1% | [12]; at 11.0 µM -2% | [12]; at 33.0 µM 60% | [13]; at 1.2 µM -1% | [13]; at 3.7 µM 2% | [13]; at 11.0 µM 5% | [13]; at 33.0 µM 66% | [16]; at 1.2 µM 0% | [16]; at 3.7 µM 3% | [16]; at 11.0 µM 10% | [16]; at 33.0 µM 62% | [14]; [17] -4% | [14]; [18] 56% | [15]; at 1.2 µM -1% | [15]; at 3.7 µM 4% | [15]; at 11.0 µM 21%

COC(=O)C(=O)c1c(-c2ccc(Cl)c(Cl)c2)[nH]c2[nH]n(-c3ccccc3)c(=O)c2c1=O
inactive: [1]; at 1.2 µM -2% | [1]; at 3.7 µM -5% | [1]; at 11.0 µM 37% | [1]; at 33.0 µM 55% | [1]; at 100.0 µM 61% | [2]; at 1.2 µM -1% | [2]; at 3.7 µM -3% | [2]; at 11.0 µM 24% | [2]; at 33.0 µM 54% | [2]; at 100.0 µM 55% | [3]; at 1.2 µM 2% | [3]; at 3.7 µM 0% | [3]; at 11.0 µM 24% | [3]; at 33.0 µM 56% | [4]; at 1.2 µM -2% | [4]; at 3.7 µM -2% | [4]; at 11.0 µM 44% | [4]; at 33.0 µM 68% | [4]; at 100.0 µM 68% | [5]; at 1.2 µM 0% | [5]; at 3.7 µM 27% | [5]; [17] -5% | [5]; at 11.0 µM 22% | [5]; at 33.0 µM 40% | [5]; at 100.0 µM 65% | [6]; at 1.2 µM -2% | [6]; at 3.7 µM -7%
active: [3]; at 100.0 µM 76% | [5]; [18] 85% | [5]; at 50.0 µM 93.1%
